Screening results: PubChem BioAssay, several laboratories
The list is not random: actives were taken first. Their share in the collection is about 2.2%.
JMJD2C inh: inhibitors of human GASC-1 (JMJD2C) demethylase; GST-JMJD2C(1-420) H3K9me3 demethylation, DELFIA europium; AID 2099; inhibition, % at 2.35 µM; Q9H3R0; hit rate 0.069% among 330,000;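 active means more than half of a compound's replicate wells show inhibition beyond 50%, single wells judged on their own value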;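 further: signal counts dimethyl H3K9 product captured on neutravidin plate; 0% = median of DMSO wells and 100% = 0.3 times that DMSO median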
SUMO Mot1 rescue: inhibitors of SUMOylation pathway: yeast Mot1-301 growth rescue. S. cerevisiae Mot1-301 growth rescue, ATP luminescence, 38.5C; percent above DMSO median, 100 means doubled. growth rescue, % at 18.8 µM. hit rate 1% among 320,000;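 active means every valid replicate shows activation above 250% relative to neutral control wells; inactive means the rest, any valid replicate at or below 250%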;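 further: OY570 slx delta 5 strain wells were the positive control but not used for scaling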
p-CIP stab down: compounds decreasing mouse p/CIP protein stability. F442A p/CIP-EGFP cells, EGFP fluorescence, 16 h. Q05BA5. hit rate 0.01% among 290,000. decrease of EGFP signal, % at 10 µM;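 active means EGFP signal decrease of at least 30% at 10 µM or well 3 SD below plate mean, unless failing retest; inactive means the rest, including hits failing retest or dose response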
PvdQ acylase: blocks Pseudomonas aeruginosa PvdQ acylase activity. hit rate 0.063% among 340,000. purified PvdQ acylase, fluorescence plate reader. inhibition, % at 10 µM; in the data active means inhibition above about 30%, passing the limit was not always enough;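 further: 0% = vehicle neutral wells and 100% = reference inhibitor wells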
HDAC3 inhib: human HDAC3 inhibition; O15379; recombinant HDAC3, fluorogenic peptide/trypsin coupled, fluorescence; inhibition, % at 8.3 µM; hit rate 0.15% among 320,000; AID 2718; in the data active means inhibition above about 26%, passing the limit was not always enough
Target sequence (O15379 whole entry, looked up): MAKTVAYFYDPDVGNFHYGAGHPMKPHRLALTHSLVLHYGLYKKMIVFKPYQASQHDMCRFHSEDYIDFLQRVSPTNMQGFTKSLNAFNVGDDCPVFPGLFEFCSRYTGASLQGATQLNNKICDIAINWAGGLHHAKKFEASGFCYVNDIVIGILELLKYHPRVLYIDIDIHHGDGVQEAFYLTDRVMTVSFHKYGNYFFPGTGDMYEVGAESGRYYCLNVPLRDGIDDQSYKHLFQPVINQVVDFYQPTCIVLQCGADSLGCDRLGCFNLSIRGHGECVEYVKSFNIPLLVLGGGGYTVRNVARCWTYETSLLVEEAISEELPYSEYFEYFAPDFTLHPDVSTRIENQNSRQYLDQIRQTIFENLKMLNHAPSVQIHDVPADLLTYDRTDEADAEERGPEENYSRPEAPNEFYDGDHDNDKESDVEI
PHOSPHO1 block: PHOSPHO1 (human) inhibition; hit rate 1.1% among 290,000; Q8TCT1; recombinant PHOSPHO1, absorbance phosphatase assay; inhibition, % at 13.3 µM; in the data active means inhibition above about 60%
Target sequence (Q8TCT1 whole entry, looked up): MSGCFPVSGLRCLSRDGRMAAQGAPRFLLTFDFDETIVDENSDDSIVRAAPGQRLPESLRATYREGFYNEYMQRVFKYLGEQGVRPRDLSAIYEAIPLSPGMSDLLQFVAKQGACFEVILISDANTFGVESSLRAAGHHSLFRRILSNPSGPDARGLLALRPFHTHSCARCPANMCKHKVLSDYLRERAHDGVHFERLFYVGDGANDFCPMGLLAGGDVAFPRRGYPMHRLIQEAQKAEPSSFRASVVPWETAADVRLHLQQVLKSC
Mot1 SUMO dose: inhibits SUMO pathway, affecting Mot1-301 yeast growth; shares compounds with SUMO Mot1 rescue; S. cerevisiae Mot1-301 galactose growth, ATP luminescence, 24 h; -100 = growth of slx-deleted rescue strain; 2,300 tested, under 10 active; growth activity, percent, % at 42 µM;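 active means Signal drops as the depositor expects, and the fitted half-maximal dose is no more than ten times the top valid tested dose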;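 further: more negative values mean stronger growth rescue toward the control strain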
Starred values were filed as active, the others as inactive; i = inactive; / = no result given; + = active, no number.

SMILES	JMJD2C inh	SUMO Mot1 rescue	p-CIP stab down	PvdQ acylase	HDAC3 inhib	PHOSPHO1 block	Mot1 SUMO dose
COc1ccc(NC(=O)C(=O)NCCN2CCN(C(=O)c3ccco3)CC2)cc1	1.9	119.3	-3.8	-15.6	-9.8	-3.6	/
Cc1ccccc1-n1c(-c2cccnc2)n[nH]c1=S	-2.3	+	-12.4	-15.5	10.3	-26.5	0.4
CCN(CC)C(=O)[C@H]1C[C@H](CC(=O)NCc2ccc(OC)c(OC)c2)C(=O)N2CCc3c([nH]c4ccc(Cl)cc34)[C@]12C	/	/	/	0.4	/	/	/
O=C(NC1CCCCC1)C(c1ccncc1)N(Cc1ccc2c(c1)OCO2)C(=O)C(F)(F)F (stereo not drawn)	2.1	576.7*	-3.8	8.9	-0.6	-1.2	0.1
FC(F)(F)c1cccc(Cc2noc(CN3CCCCC3c3ccccn3)n2)c1 (stereo not drawn)	10.7	-14.5	-10.5	-1.9	4.1	45.5	/
O=C(CSc1nnc(-c2cccs2)n1-c1ccccc1)c1ccc2c(c1)OCCO2	-23.7	+	-3.2	-18.9	3.3	52.9	0.3
COc1cc(S(=O)(=O)N2CCN(c3ccccc3)CC2)ccc1Cl	-16.6	-7.0	-6.2	-12.7	-0.2	-19.3	/
COC(=O)c1ccc2c(=O)[nH]c(COC(=O)CCC(=O)c3ccc(Cl)cc3)nc2c1	2.3	-2.4	/	-21.9	-3.3	/	/
COc1cc(C(C2=C(O)CC(C)(C)CC2=O)C2C(=O)CC(C)(C)CC2=O)cc(OC)c1OC (stereo not drawn)	5.0	658.5*	13.7	-8.4	-1.1	6.7	0.9
CCC(C(=O)NCCCN1CCCC1=O)n1c2ccccc2c2nc(=O)cc(C)n21 (stereo not drawn)	3.7	0.0	7.4	-10.3	-0.5	43.5	/
CCOc1cc(NC(=O)c2cccs2)c(OCC)cc1NC(=O)CCC(=O)NCCN1CCOCC1	-4.7	387.8*	7.7	-7.3	4.0	31.1	0.6
c1ccc(-c2cc3ccccc3cn2)cc1	3.7	372.4*	/	-10.8	2.3	/	-0.8
CC[C@@H](NS(=O)(=O)c1ccc(C)cc1)C(=O)Oc1ccc2c3c(c(=O)oc2c1)CCC3	8.4	4.7	-8.8	2.2	/	-14.4	/
O=C1c2cc(N3CCCC3)c([N+](=O)[O-])cc2C(=O)N1c1ccccc1	-9.9	377.0*	-14.6	-4.8	-0.6	-6.9	1.0
S=c1[nH]nc(-c2ccncc2)n1CC1CCCO1 (stereo not drawn)	15.5	-1.0	-6.8	-5.3	-3.9	29.8	/
Cc1cccc(N(Cc2ccccc2)C(=O)C2CCN(C(=O)c3ccccc3C)CC2)c1	-3.5	0.0	/	19.4	-2.5	/	/
Cc1ccc([N+](=O)[O-])cc1NC(=S)NC(=O)c1c(Cl)cnn1C	-11.6	/	4.7	-19.0	/	/	/
CC1C(=O)CC(c2ccccc2)NC1c1ccccc1 (stereo not drawn)	3.6	788.9*	0.1	-3.7	-6.2	4.1	0.3
O=C(NCCN1CCOCC1)C(=O)NCC1OCCN1S(=O)(=O)c1cc(F)ccc1F (stereo not drawn)	22.9	-2.3	2.1	-10.8	-7.3	38.3	/
Cc1c(=O)n(OCc2ccccn2)c2ccccc2[n+]1[O-]	4.5	945.6*	-5.4	-7.5	-2.3	-43.0	0.4
c1ccc(-c2cc3cc4c(cc3cn2)OCO4)cc1	-2.4	528.1*	/	-2.4	-7.5	/	-0.3
O=C(NCc1ccccn1)c1ccco1	3.8	-5.9	-12.1	-1.4	-11.3	0.6	/
CC(=O)/C=C/n1c(=S)oc2ccccc21	2.9	420.5*	9.5	/	1.0	-9.7	-1.8
CNC(=O)NNC(=O)c1csc(-c2ccc(C(F)(F)F)cc2Cl)n1	-32.0	381.1*	2.5	-8.4	-1.3	27.3	0.0
CC(C(=O)NCCN1CCOCC1)(c1ccccc1)c1ccccc1	0.2	667.2*	-0.7	-8.7	/	41.2	0.3
SMILES	JMJD2C inh	SUMO Mot1 rescue	p-CIP stab down	PvdQ acylase	HDAC3 inhib	PHOSPHO1 block	Mot1 SUMO dose
Cc1ccc(-c2nc(CN(C)Cc3ccc4nccnc4c3)c(C)o2)s1	-5.7	12.8	-9.7	2.4	1.6	30.4	/
O=C(/C=C/c1ccc(Cl)cc1Cl)Nc1cccc(S(=O)(=O)NC2=NCCCCC2)c1	-1.9	546.8*	-3.6	-7.4	-5.9	4.2	0.7
COc1ccc(N2CCN(C(=O)CNC(=O)Cc3ccc(Cl)cc3)CC2)cc1	-33.4	410.1*	-16.1	-1.8	-8.5	41.4	0.0
CCCC(=O)OCC(=O)Nc1cc([N+](=O)[O-])ccc1OC	-8.0	5.0	-2.3	3.1	-0.2	12.7	/
O=C(c1ccc(F)cc1)C(CN1CCOCC1)c1ccccc1 (stereo not drawn)	0.0	372.3*	-17.7	10.5	16.8	19.2	-2.1
Nc1ccc(C2(c3ccc(N)cc3)OC(=O)c3ccccc32)cc1	3.0	497.4*	2.4	3.0	2.3	19.2	0.7
O=C(COC(=O)c1ccc(Cl)cc1Cl)Nc1cccc(S(=O)(=O)NC2=NCCC2)c1	-7.9	4.4	/	-4.1	5.6	/	/
Cc1ccc(C)c(NCCC#N)c1	-3.5	17.3	0.9	-12.0	-2.6	13.5	/
CCCCNC(=O)C1Cc2cc(S(=O)(=O)N3CCCC3)ccc2N1C(C)=O (stereo not drawn)	-7.4	140.2	5.3	-8.3	-1.6	43.5	/
Cc1ccccc1CC1(CO)CCCN(Cc2nc(-c3cccs3)oc2C)C1 (stereo not drawn)	-12.1	-1.9	-2.4	-6.9	1.0	2.3	/
Fc1ccc(-c2n[nH]c(=S)n2CC2CCCO2)cc1 (stereo not drawn)	-2.9	392.9*	-1.0	-8.3	1.8	87.8*	-0.4
O=C1N=C(N2CCN(c3ccccc3)CC2)SC1Cc1ccccc1 (stereo not drawn)	4.9	529.8*	-4.5	1.5	0.2	9.1	0.3
CCOc1ccc2nc(C(C)O)[nH]c2c1 (stereo not drawn)	-9.3	+	16.6	-10.4	0.8	-4.6	1.1
Cc1cc(C)n(C(=O)c2ccccc2[N+](=O)[O-])n1	-6.6	438.1*	-7.0	9.5	-5.0	-6.2	0.2
Cc1c(C(=O)NC(C)C)oc2c1-c1[nH]ncc1CC2	-5.8	+	5.0	-4.9	-10.7	15.9	0.4
COc1ccc(S(=O)(=O)n2nc(OC(C)=O)cc2N)cc1	-0.2	1.9	-8.7	-3.1	1.7	21.9	/
CCC1=C(c2ccc(C)cc2)S(=O)(=O)N=C1N1CCC(C(=O)NCCCN2CCCCC2)CC1	-1.3	-13.6	-3.4	-14.7	1.8	14.6	/
Cc1c(C2(O)CCCCC2)[nH]c2cc(C(F)(F)F)ccc12	29.4	139.6	/	-9.6	15.1	/	/
CCN(CC(=O)Nc1cccc(S(=O)(=O)N(C)c2ccccc2)c1)Cc1cccs1	/	17.0	/	6.4	5.5	/	/
CC(C)CNc1nc(Oc2ccc(=O)[nH]n2)nc(N2CCOCC2)n1	8.7	13.6	-2.3	-13.7	2.6	13.1	/
CCNC(=S)Nc1ccc(C)c(S(=O)(=O)Nc2ccccc2OC)c1	-11.6	398.3*	-5.9	8.5	-4.2	20.0	-0.6
CCCCCCOc1ccc(/C(N)=N/O)cc1	0.7	-9.0	-3.4	-7.3	5.8	-13.6	/
